# Assay results reported in PubChem BioAssay AID633 (Emory University Molecular Libraries Screening Center, 2007).
# Hit rate of the full screen: of about 86,000 compounds, about 1,100 (1.3%) were called active. For the sample, actives were picked, then their nearest neighbours and some compounds at random. Values without a mark were called inactive.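 How the source made its calls: active means compounds whose percent inhibition of the receptor-coactivator binding signal exceeds about 50% in the single-dose screen (limit read from the data); inactive means the rest.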
# Target: Estrogen receptor beta (Homo sapiens) (UniProt Q92731)
# Test: inhibitors of ERβ-SRC1 coactivator interaction, primary screen, biochemical, TR-FRET, ERβ LBD, SRC-1 peptide (AID 633);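 further: 0% = receptor plus peptide wells without compound and 100% = peptide-only wells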
# Conditions: TR-FRET ER-beta LBD / SRC1-Cy5 peptide binding; at 25.6 µM; active compounds read high; receptor agonist-loaded with 1 µM estradiol
# Chain of Estrogen receptor beta (Homo sapiens) (Q92731 whole entry, looked up, the tested form may be a part): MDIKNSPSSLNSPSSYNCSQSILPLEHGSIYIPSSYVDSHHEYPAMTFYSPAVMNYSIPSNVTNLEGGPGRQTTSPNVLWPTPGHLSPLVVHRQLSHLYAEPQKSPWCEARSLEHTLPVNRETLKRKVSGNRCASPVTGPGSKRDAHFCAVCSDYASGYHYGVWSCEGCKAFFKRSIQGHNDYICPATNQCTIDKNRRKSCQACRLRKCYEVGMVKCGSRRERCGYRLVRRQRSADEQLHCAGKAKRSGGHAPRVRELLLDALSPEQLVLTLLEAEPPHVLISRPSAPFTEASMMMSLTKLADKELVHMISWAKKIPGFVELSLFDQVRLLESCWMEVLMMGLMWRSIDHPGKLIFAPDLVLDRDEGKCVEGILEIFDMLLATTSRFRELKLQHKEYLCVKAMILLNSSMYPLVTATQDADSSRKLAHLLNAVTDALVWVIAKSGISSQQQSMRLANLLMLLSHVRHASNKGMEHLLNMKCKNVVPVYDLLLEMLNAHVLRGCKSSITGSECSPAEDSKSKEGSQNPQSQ
row,SMILES,inhibition
1,CC(C)CC(N=C1NC(C)(C)Cc2ccccc21)C(=O)O (configuration not stated),-1.78%
2,COc1ccccc1/C=C/C1=NC(=C\N(C)C)/C(=O)O1,1.45%
3,Cn1nc(-c2ccccc2)c(CSc2cccc(Cl)c2)c1Cl,-3.81%
4,CC(=O)Nc1ccc(S(=O)(=O)N2CCN(C(=O)c3ccccc3F)CC2)cc1,-9.27%
5,COc1ccc(C)cc1S(=O)(=O)Nc1cccc(Cl)c1Cl,-12.3%
6,CCCCOC(=O)Cn1c(=O)n(CC(=O)OCCCC)c2cc(C)ccc21,-3.48%
7,CCn1c(-c2ccoc2C)n[nH]c1=S,-2.85%
8,Cc1ccc(OCC(=O)Nc2ccc(-c3nnc(-c4ccco4)o3)cc2)cc1,63.5% [fluorescence artefact?] (active)
9,COc1ccc(-n2c(C)csc2=S)cc1,-15.3%
10,COc1ccc(S(=O)(=O)N/N=C\c2ccc(OC)c(COc3ccc(C)cc3[N+](=O)[O-])c2)cc1,27.5%
11,CC(C)C1N=C2c3ccccc3N=C(SCC(=O)c3ccc(O)c(O)c3)N2C1=O (configuration not stated),52.4% [fluorescence artefact?] (active)
12,Cn1nnnc1SCC(=O)Nc1ccccc1C(=O)NC1CC1,-5.32%
13,COC(=O)c1ccc(CSc2ccc3nnc(-c4ccccc4)n3n2)o1,-3.95%
14,COc1ccc(-c2n[nH]c(C)c2-c2ccc(OC)c(OC)c2)c(O)c1,3.54%
15,COc1ccc(Nc2oc(-c3ccccc3Cl)nc2C#N)cc1,76.6% [fluorescence artefact?] (active)
16,O=C(Cc1ccc(-n2c(=O)c3sccc3n(Cc3ccc(F)cc3)c2=O)cc1)NCc1ccco1,21.4%
17,O=C(CSC1=Nc2ccccc2C2=NC(CC(=O)NCc3ccco3)C(=O)N12)NCc1ccco1 (configuration not stated),16.1%
18,COc1ccc(C2C(C(C)=O)=C(O)C(=O)N2Cc2cccnc2)cc1 (configuration not stated),-18.2%
19,O=C(CCCn1c(SCC(=O)c2ccccc2)nc2ccccc2c1=O)NCC1CCCO1 (configuration not stated),-2.4%
20,Cc1cccc(C(=O)N2CCCN(C(=O)c3cccc(C)c3)CC2)c1,-0.48%
21,Oc1c(C(c2ccccn2)N2CCOCC2)ccc2cccnc12 (configuration not stated),78.2% [fluorescence artefact?] (active)
22,Cc1ccc(Cc2cncc(O)c2)cc1S(=O)(=O)O,54.6% (active)
23,O=C(c1cc2c(s1)CCC2)N1CCN(c2ccccc2)CC1,50.6% (active)
24,Cc1ccc(/C=N/NC(=O)Cn2nc(C)c(Br)c2C)o1,-11.6%
25,CCOc1cc(NC(=O)c2ccco2)c(OCC)cc1NC(=O)COc1ccccc1,48.5%
26,COc1cc(OC)c(-n2c(C)cc(C=O)c2C)cc1Cl,4.25%

row,SMILES,inhibition
1,CCCCc1nnc(NC(=O)CSc2nc(C)cc(=O)[nH]2)s1,27.8%
2,c1ccc2c(-c3nn4nnnc4c4ccccc34)cccc2c1,-6.58%
3,CC(NC(=O)CN1CCN(Cc2ccc(Cl)cc2)C1=O)c1ccc2c(c1)OCCO2 (configuration not stated),-8.28%
4,CCNCCC(=O)N1c2ccccc2Sc2ccc(NC(=O)OCC)cc21,-17.8%
5,CC1(N2CCOCC2)CC2(O)C(=[N+]1[O-])CCc1nonc12 (configuration not stated),58.1% (active)
6,CS(=O)(=O)N(CC(=O)NCc1ccco1)c1ccc2c(c1)OCO2,44.3%
7,O=C(COC(=O)CCC(=O)c1cccs1)NCc1ccco1,51.1% [fluorescence artefact?] (active)
8,COc1ccc(NC(=O)CSc2nc(NS(=O)(=O)c3ccc(C)cc3)cc(=O)[nH]2)cc1,-6.84%
9,C1=C(N2CCOCC2)/C(=C/c2nc3ccccc3[nH]2)CC1,72.1% (active)
10,ON=C1/C(=N\O)CC2(C/C1=N/O)OCCO2,60.3% (active)
11,CCOC(=O)N1CCN(C(=O)c2cc3c(ccc4ccccc43)oc2=O)CC1,23.4%
12,O=C(CN1CCCCCC1)N1c2ccccc2Sc2ccc(C(F)(F)F)cc21,-7.5%
13,Oc1ccc(-c2csc(Nc3cccnc3)n2)cc1,2.46%
14,CN(c1ccc(C(=O)NCc2ccccn2)cc1)S(C)(=O)=O,-12.6%
15,Cc1ccc(SC(=O)COc2ccc(C)c(C)c2)cc1,-2.52%
16,CCOC(=O)Nc1sc(C(=O)N(C)C)c(C)c1C(=O)OCC,4.28%
17,CCOc1ccc(S(=O)(=O)Nc2ccc(S(=O)(=O)Nc3cc(OC)ccc3OC)cc2)cc1,-5.81%
18,Cc1nnc(SC(C)C(=O)Nc2ccc(S(=O)(=O)NC3CCCCC3)cc2)s1 (configuration not stated),17.8%
19,C=CCn1c(=S)[nH]c2nc3c(cc2c1=O)COC(C)(C)C3,-1.84%
20,COc1ccc(CC(NC(C)=O)C(=O)N2CCN(C(=O)Nc3cccc(Cl)c3)CC2)cc1OC (configuration not stated),-8.98%
21,COC(=O)c1cccc(NC(=O)CSc2nc(C)cc(=O)[nH]2)c1,50.1% [fluorescence artefact?] (active)
22,CCCCOc1ccc(C(=O)NCc2ccncc2)cc1,0.29%
23,CC(Oc1ccc(Cl)cc1)c1ccnn1S(C)(=O)=O (configuration not stated),-3%
24,COC(=O)CSc1snnc1-c1ccc(Cl)c(Cl)c1,-8.59%
25,COc1ccc(N2C(=O)C3CCCN3C2c2cccs2)cc1 (configuration not stated),-13.6%
26,COc1cc(S(=O)(=O)N(Cc2cccs2)C2CC2)ccc1-n1cnnn1,-25.2%
